Reference: PubChem BioAssay
Activity calls are given as the source filed them.

How the values were obtained:
[1] = tested on: PRMT1 (protein arginine N-methyltransferase 1); test: small molecules binding arginine methyltransferase PRMT1 – biochemical, small-molecule microarray, 635 nm fluorescence, primary screen (AID 1088); conditions: higher = more signal;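 further: binding of Prmt1 protein to compounds spotted on small-molecule microarray slides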
[2] = growth effects on S. cerevisiae YJM789 – YJM789 clinical isolate, OD600, 24 h, basal, primary screen (AID 1089); conditions: higher = more signal, called active from +8 up or from −8 down;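 further: growth of clinical yeast isolate S. cerevisiae YJM 789 seeded 1000 cells per well; test concentration not given here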
[3] = S. pombe growth modifiers, basal conditions – strain 972, OD600, 24 h, no modulator, primary screen (AID 1090);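 further: basal condition with compound alone and no growth modifier present; test concentration not given here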; conditions: S. pombe 972 growth, higher = more signal, called active from +8 up or from −8 down
[4] = budding yeast growth modifiers under rapamycin – strain BY4716, OD600, 96 h, primary screen (AID 1091); further: test concentration not given here; conditions: S. cerevisiae BY4716 + rapamycin, higher = more signal, called active from +8 up or from −8 down
[5] = target: Torsin-1A-interacting protein 2 (Homo sapiens) (UniProt Q8NFQ8); test: small molecules binding lysate-expressed LULL1 – cell lysate, human LULL1 lysate, 635/667 nm fluorescence, primary screen (AID 1092); conditions: small-molecule microarray, hLULL1 lysate binding, 635 nm fluorescence; higher = more signal;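 further: probe is lysate of COS7 cells overexpressing human LULL1; score merges per-feature 667 nm fluorescence with signal-to-noise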
[6] = optical density change of DRC41 E. coli – strain DRC41, OD650, 24 h, E. coli filamentation project, primary screen (AID 1093);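 further: MC1000 strain lacking acrAB efflux and sulA so SOS filamentation is blocked; test concentration not given here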; conditions: E. coli DRC41 growth, higher = more signal, called active from +8 up or from −8 down
[7] = probe aLefty2 binding to arrayed compounds – biochemical, biotinylated probe, 635/667 nm fluorescence, primary screen (AID 1094); conditions: small-molecule microarray, higher = more signal;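 further: score merges spot fluorescence near 667 nm with spot signal-to-noise ratio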
[8] = tested on: Noggin (protein binding on small-molecule microarray); test: small molecules binding Noggin protein – biochemical, 635/667 nm fluorescence, primary screen (AID 1095); conditions: 635 nm fluorescence, higher = more signal;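 further: score merges 667 nm feature fluorescence with signal to noise over triplicate slides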
[9] = target: Neurogenic locus notch homolog protein 3 (Homo sapiens) (UniProt Q9UM47); test: small molecules binding NOTCH3 protein – biochemical, 635/667 nm fluorescence, primary screen (AID 1096); conditions: small-molecule microarray, 635 nm fluorescence, higher = more signal
[10] = probe aEGFR binding to arrayed compounds – biochemical, biotinylated probe, 635/667 nm fluorescence, primary screen (AID 1097); conditions: small-molecule microarray, higher = more signal;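 further: probe is a biotinylated anti-EGFR antibody binding compounds printed on slides; score combines fluorescence near 667 nm and signal to noise of each spot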
[11] = tested on: Plasmodium falciparum Sir2 (PF13_0152, Sir2A); test: Plasmodium falciparum Sir2A binding compounds – biochemical, small-molecule microarray, 635 nm fluorescence, primary screen (AID 1098); conditions: fluorescence 635 nm, higher = more signal;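 further: score merges spot fluorescence intensity with its signal-to-noise ratio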
[12] = probe aDKK1 binding to arrayed compounds – biochemical, biotinylated probe, 635/667 nm fluorescence, primary screen (AID 1099); conditions: small-molecule microarray, higher = more signal;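 further: score merges 667nm spot fluorescence with signal to noise across triplicate slides; reference of the scale not given here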
[13] = probe aCHRDL2 binding to arrayed compounds – biochemical, biotinylated probe, 635/667 nm fluorescence, primary screen (AID 1100); conditions: small-molecule microarray, higher = more signal
[14] = change in splice reporter luminescence, either direction, cell-based, HEK293, spliceosome inhibition project, primary screen (AID 1101); conditions: HEK293 splicing luciferase reporter, 24 h, higher = more signal, called active from +8 up or from −8 down;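 further: HEK293 cells carrying a splicing-competent luciferase reporter gene; test concentration not given here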
[15] = target: Fibroblast growth factor 10 (Homo sapiens) (UniProt O15520); test: compounds binding fibroblast growth factor 10 – biochemical, small-molecule microarray, 635 nm fluorescence, primary screen (AID 1102); conditions: FGF10 binding, fluorescence 635 nm, higher = more signal
[16] = tested on: glycogen synthase kinase-3 (GSK3A per assay name; protocol says GSK3B); test: compounds binding glycogen synthase kinase-3 – biochemical, small-molecule microarray, 635 nm fluorescence, GSK3A, primary screen (AID 1103); conditions: fluorescence 635 nm, higher = more signal; further: the record names both GSK3A and GSK3B
[17] = target: Epidermal growth factor receptor (Homo sapiens) (UniProt P00533); test: compounds binding epidermal growth factor receptor – biochemical, small-molecule microarray, 635 nm fluorescence, primary screen (AID 1104); conditions: EGFR binding, higher = more signal;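 further: score merges 667 nm emission intensity with spot signal to noise over triplicate slides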
[18] = target: Follistatin-related protein 3 (Homo sapiens) (UniProt O95633); test: compounds binding follistatin-related protein 3 – biochemical, small-molecule microarray, 635 nm fluorescence, primary screen (AID 1105); conditions: FSTL3 binding, higher = more signal;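 further: score merges emission near 667 nm and signal to noise per printed spot across three slides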
[19] = target: Dickkopf-related protein 1 (Homo sapiens) (UniProt O94907); test: small molecules binding DKK1 protein – biochemical, small-molecule microarray, 635 nm fluorescence scan, primary screen (AID 1106); conditions: higher = more signal;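 further: score merges emission near 667 nm with signal to noise over three replicate slides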
[20] = tested on: Inhibin beta A chain (activin A); test: small molecules binding activin A – biochemical, small-molecule microarray, 635 nm fluorescence scan, primary screen (AID 1107); conditions: INHBA, higher = more signal;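 further: mouse activin A protein probed at 4.33 µg/mL on printed slides; score merges bound-protein fluorescence near 667 nm with spot signal-to-noise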

Follistatin-related protein 3 (Homo sapiens), sequence (O95633 whole entry, looked up): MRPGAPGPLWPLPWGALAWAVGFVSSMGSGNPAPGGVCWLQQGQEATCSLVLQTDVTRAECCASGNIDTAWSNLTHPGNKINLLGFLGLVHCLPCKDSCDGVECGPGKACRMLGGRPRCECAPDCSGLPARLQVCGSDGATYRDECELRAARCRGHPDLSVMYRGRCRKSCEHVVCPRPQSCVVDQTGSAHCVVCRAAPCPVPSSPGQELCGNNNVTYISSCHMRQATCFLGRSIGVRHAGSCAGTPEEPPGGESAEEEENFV
Epidermal growth factor receptor (Homo sapiens), sequence (P00533 whole entry, looked up): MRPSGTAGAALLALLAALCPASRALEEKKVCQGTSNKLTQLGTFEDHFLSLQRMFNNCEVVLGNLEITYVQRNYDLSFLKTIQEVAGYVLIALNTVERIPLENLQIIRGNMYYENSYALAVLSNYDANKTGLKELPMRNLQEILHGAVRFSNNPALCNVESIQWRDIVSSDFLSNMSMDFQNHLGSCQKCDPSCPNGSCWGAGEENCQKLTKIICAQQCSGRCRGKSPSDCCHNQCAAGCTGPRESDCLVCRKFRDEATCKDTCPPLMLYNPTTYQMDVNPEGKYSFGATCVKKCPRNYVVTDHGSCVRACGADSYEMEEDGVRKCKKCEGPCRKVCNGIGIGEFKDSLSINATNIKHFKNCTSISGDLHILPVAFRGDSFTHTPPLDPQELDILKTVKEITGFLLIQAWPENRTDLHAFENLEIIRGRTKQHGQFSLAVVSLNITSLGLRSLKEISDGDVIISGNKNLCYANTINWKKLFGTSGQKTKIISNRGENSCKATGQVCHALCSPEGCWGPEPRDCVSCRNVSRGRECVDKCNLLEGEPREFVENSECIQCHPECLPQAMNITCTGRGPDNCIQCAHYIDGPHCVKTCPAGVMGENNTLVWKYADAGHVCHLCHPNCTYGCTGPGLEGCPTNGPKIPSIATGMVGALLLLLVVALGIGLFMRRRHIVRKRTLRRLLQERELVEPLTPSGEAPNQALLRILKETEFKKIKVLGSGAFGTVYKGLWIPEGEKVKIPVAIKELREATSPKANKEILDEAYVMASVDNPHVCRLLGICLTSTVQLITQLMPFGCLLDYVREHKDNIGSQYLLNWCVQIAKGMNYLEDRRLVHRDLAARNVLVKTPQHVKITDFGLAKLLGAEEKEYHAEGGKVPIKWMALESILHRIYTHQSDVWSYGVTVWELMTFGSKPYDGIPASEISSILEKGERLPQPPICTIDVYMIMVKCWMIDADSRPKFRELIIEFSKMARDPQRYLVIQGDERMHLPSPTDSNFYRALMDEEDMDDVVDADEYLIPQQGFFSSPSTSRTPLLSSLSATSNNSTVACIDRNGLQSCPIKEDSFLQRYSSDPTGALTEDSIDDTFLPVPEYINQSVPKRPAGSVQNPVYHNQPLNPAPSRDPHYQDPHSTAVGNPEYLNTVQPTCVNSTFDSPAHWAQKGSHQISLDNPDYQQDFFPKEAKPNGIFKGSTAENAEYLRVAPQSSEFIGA
Neurogenic locus notch homolog protein 3 (Homo sapiens), sequence (Q9UM47 whole entry, looked up): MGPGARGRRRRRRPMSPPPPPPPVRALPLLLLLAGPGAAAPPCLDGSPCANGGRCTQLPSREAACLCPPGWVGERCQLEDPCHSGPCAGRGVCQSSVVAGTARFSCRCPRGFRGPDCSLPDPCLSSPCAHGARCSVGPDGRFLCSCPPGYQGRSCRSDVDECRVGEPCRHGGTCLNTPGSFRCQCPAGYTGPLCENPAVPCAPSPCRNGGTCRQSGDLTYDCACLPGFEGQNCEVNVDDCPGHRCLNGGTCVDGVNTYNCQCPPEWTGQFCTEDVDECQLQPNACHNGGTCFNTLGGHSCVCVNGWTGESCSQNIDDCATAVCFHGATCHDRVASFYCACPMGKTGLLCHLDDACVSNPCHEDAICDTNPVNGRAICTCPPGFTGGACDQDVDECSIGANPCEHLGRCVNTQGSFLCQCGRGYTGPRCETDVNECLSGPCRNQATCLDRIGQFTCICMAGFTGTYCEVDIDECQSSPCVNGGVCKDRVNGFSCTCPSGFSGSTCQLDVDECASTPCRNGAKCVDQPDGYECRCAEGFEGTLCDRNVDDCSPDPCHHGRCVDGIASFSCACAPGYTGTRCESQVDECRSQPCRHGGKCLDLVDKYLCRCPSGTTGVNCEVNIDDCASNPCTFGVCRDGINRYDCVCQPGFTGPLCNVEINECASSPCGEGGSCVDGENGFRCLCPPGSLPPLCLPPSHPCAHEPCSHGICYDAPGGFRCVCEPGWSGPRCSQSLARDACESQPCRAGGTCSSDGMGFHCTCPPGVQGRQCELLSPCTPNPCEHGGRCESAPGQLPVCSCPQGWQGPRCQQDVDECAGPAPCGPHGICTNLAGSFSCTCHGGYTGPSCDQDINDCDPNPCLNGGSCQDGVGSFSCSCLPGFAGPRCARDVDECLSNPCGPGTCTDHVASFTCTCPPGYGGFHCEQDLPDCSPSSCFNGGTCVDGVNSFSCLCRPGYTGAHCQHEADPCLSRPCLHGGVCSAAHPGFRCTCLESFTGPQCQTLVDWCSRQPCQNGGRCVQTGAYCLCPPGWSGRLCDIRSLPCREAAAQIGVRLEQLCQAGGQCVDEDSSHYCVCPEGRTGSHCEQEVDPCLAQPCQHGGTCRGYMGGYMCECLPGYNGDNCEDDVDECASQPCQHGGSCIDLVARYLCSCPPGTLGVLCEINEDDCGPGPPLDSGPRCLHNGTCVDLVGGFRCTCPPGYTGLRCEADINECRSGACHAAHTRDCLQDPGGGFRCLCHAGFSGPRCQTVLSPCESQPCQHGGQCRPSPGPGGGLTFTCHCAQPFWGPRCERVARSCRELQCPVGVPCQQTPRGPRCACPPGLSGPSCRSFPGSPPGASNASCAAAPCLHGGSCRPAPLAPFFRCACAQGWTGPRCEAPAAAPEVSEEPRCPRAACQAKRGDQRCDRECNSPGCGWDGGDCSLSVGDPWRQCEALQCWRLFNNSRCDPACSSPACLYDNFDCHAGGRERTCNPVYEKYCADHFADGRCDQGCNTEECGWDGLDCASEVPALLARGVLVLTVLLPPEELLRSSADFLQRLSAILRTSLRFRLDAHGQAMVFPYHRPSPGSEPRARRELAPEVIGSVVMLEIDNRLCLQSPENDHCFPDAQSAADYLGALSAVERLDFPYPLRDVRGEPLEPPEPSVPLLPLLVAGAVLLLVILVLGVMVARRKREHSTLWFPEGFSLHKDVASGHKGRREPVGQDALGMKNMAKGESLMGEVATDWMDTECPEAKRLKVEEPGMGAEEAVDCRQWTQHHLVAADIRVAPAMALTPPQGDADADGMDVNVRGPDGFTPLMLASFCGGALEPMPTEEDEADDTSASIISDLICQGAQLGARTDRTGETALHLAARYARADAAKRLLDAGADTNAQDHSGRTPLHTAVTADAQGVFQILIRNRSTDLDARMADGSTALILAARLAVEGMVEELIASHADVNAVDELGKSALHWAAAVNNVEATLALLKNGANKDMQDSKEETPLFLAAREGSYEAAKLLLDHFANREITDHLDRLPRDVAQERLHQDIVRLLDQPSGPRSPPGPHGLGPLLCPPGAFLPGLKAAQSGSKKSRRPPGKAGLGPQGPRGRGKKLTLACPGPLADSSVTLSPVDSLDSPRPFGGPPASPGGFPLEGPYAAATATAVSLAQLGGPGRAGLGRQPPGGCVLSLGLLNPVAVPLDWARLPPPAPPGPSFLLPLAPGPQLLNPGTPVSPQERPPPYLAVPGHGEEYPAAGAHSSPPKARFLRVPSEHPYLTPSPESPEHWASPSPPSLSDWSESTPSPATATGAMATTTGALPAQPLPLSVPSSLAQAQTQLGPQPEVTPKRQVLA
Torsin-1A-interacting protein 2 (Homo sapiens), sequence (Q8NFQ8 whole entry, looked up): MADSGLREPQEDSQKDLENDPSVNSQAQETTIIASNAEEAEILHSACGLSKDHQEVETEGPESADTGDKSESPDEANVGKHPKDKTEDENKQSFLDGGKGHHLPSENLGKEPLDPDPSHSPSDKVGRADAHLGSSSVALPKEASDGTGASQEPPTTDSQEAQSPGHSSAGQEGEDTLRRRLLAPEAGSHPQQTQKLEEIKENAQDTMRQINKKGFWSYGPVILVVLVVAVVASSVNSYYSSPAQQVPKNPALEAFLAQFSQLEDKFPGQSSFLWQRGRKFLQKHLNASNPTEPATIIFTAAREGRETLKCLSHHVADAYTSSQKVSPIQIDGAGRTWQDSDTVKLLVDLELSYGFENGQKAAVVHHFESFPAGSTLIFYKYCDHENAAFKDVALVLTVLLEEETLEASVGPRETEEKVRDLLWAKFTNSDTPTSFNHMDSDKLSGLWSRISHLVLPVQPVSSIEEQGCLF
Dickkopf-related protein 1 (Homo sapiens), sequence (O94907 whole entry, looked up): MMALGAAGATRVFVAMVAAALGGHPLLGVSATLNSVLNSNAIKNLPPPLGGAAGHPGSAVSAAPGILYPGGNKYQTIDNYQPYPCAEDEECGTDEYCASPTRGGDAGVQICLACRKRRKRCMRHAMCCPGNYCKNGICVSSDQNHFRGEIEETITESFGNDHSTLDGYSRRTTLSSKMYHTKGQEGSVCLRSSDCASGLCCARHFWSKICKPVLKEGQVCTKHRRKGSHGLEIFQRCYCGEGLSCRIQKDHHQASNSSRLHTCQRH
Fibroblast growth factor 10 (Homo sapiens), sequence (O15520 whole entry, looked up): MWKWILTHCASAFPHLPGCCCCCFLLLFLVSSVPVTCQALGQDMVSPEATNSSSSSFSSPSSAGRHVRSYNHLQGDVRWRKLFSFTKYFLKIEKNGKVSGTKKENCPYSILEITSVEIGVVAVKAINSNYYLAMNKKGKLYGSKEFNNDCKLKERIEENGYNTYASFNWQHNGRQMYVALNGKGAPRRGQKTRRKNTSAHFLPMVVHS

| SMILES | composite z-score [1] | z-score [2] | z-score [3] | z-score [4] | composite z-score [5] | z-score [6] | composite z-score [7] | composite z-score [8] | composite z-score [9] | composite z-score [10] | composite z-score [11] | composite z-score [12] | composite z-score [13] | z-score [14] | composite z-score [15] | composite z-score [16] | composite z-score [17] | composite z-score [18] | composite z-score [19] | composite z-score [20] |
| --- | --- | --- | --- | --- | --- | --- | --- | --- | --- | --- | --- | --- | --- | --- | --- | --- | --- | --- | --- | --- |
| COc1ccc([Si](C)(C)[C@H]2[C@H](CCO)O[C@@]3(C(=O)N(Cc4cccc(N5C(=O)c6ccccc6Oc6ccccc65)c4)c4ccccc43)[C@@H]2C)cc1 | 0.891 | 2.14 (inactive) | -0.506 (inactive) | 23.1 (active) | 1.51 | 1.03 (inactive) | -0.118 | -0.202 | 0.451 | -0.108 | 0.742 | -0.109 | -0.236 | -1.93 (inactive) | 0.396 | -0.479 | 0.111 | -0.628 | -0.0781 | 0.212 |
| O=C1O[C@H](Cc2ccccc2)[C@@H]2[C@H]3C=CCCC=C3CN2[C@H]1Cc1ccc(O)cc1 | -1.14 | -0.055 (inactive) | -1.54 (inactive) | -0.621 (inactive) | -0.145 | 0.222 (inactive) | -0.0591 | -0.0371 | -0.268 | -0.0958 | 0.968 | -0.271 | -0.0179 | 0.192 (inactive) | -0.36 | -1.16 | -0.317 | -0.17 | -0.0128 | 0.991 |
| COCCOC(=O)N1C(=O)[C@@]2(c3cc(C#CCCO)ccc31)[C@H](c1ccc(OCCO)cc1)N1[C@H](c3ccccc3)[C@H](c3ccccc3)OC(=O)[C@H]1[C@@H]2C(=O)N1CCCCCCC1 | 1.54 | 0.869 (inactive) | 0.277 (inactive) | 3.69 (inactive) | 2.82 | -0.405 (inactive) | 1.62 | 1.49 | 1.04 | 0.611 | 1.23 | 2.43 | 1.51 | 0.458 (inactive) | 1.25 | 1.32 | 1.32 | 1.54 | 1.85 | 1.73 |
| CCCCCC1=C2CNC(CC(C)C)(C(=O)OC)C=C2C(C)C1=O (stereo not given) | 1.51 | 0.298 (inactive) | 0.421 (inactive) | 0.22 (inactive) | 2.87 | -0.415 (inactive) | 0.0887 | -0.272 | 0.225 | -0.126 | 0.452 | 0.72 | 0.952 | 5.08 (inactive) | 0.071 | -0.361 | -0.73 | -0.403 | -0.756 | 1.23 |
| C=C(CCCC)/C(=C/C[C@H](OC(=O)c1ccncc1)c1ccc(OCCO)cc1)c1cnc2ccccc2c1 | 1.51 | 0.144 (inactive) | -2.06 (inactive) | 0.199 (inactive) | 1.26 | 0.7 (inactive) | -0.0306 | 1.17 | 1.09 | 0.0129 | 1.47 | -0.107 | 0.164 | -0.0197 (inactive) | 0.898 | 0.829 | 0.776 | 1.45 | 0.768 | 1.36 |
| CCCCC(O)C1C=CC2C(=O)N(c3ccccc3)C(=O)C2N1Nc1ccc([N+](=O)[O-])cc1 (stereo not given) | 1.55 | -0.676 (inactive) | 0.429 (inactive) | 0.154 (inactive) | 3.68 | 0.916 (inactive) | -0.144 | 0.146 | 1.11 | -0.0828 | 1.2 | 0.379 | 0.21 | -0.846 (inactive) | 0.435 | 1.32 | 0.0456 | 1.3 | -0.105 | 0.329 |
| C=C(CCCC)C(=O)CC[C@H](OC(=O)c1ccccc1-c1ccccc1C(=O)O)c1ccc(OCCO)cc1 | 0.636 | -0.338 (inactive) | -1.48 (inactive) | -1.88 (inactive) | 1.65 | 0.836 (inactive) | -0.0563 | 1.43 | 0.171 | -0.0197 | 1.25 | -0.253 | -0.403 | 1.02 (inactive) | 0.569 | 0.107 | 0.12 | 0.0258 | 0.248 | 1.09 |
| COCCOC(=O)N1C(=O)[C@@]2(c3cc(C#CC4(O)CCCCCC4)ccc31)[C@H](c1ccc(O)cc1)N1[C@H](c3ccccc3)[C@H](c3ccccc3)OC(=O)[C@H]1[C@@H]2C(=O)N1CCCCCCC1 | 1.55 | -0.016 (inactive) | 0.056 (inactive) | 0.367 (inactive) | 2.09 | 0.709 (inactive) | 0.189 | 1.3 | 1.06 | 0.0896 | 1.08 | 1.2 | 0.771 | -0.803 (inactive) | 1.28 | 1.29 | 0.314 | 1.05 | 0.112 | 1.72 |
| O=C1O[C@@H](c2ccccc2)[C@@H](c2ccccc2)N2[C@@H](c3ccc(OCCO)cc3)[C@]3(C(=O)Nc4ccc(C#CC5(O)CCCCCC5)cc43)[C@@H](C(=O)Nc3nc4ccccc4s3)[C@H]12 | 1.55 | 2.44 (inactive) | 1.19 (inactive) | 2.78 (inactive) | 2.96 | 0.799 (inactive) | 0.0769 | 1.18 | 1.07 | 0.191 | 0.943 | 0.552 | 0.662 | -0.102 (inactive) | 1.39 | 1.31 | 0.533 | 1.38 | 0.553 | 0.541 |
| C=C(COC)C(=O)CC[C@@H](OC(=O)c1ccccc1-c1ccccc1C(=O)O)c1ccc(OCCO)cc1 | 1.39 | -0.656 (inactive) | -0.943 (inactive) | -0.856 (inactive) | 0.886 | 0.315 (inactive) | -0.0341 | 1.26 | 0.505 | -0.139 | 0.398 | -0.321 | 0.0721 | 0.833 (inactive) | 0.983 | -0.278 | -0.487 | 0.684 | 0.0668 | 1.08 |
